{
  "source": "the supplement of paper PMC6555819",
  "data": [
    {"system": "VDR homodimer (NR concentration 270 nM)", "test": "PBM binding z-score (relative to random genomic background probes); higher = stronger binding; sequences stand for … in GC…GCGATTGACAGCGTAGAATGAAGG", "summary_of_the_method": "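Each nuclear receptor dimer, without ligand, was incubated for 1 h on custom Agilent 4×180K protein-binding microarrays. Binding was detected with antibodies against each partner (one per run), and scanned fluorescence was regression-normalized. The binding z-scores are referenced to random human genomic background probes.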", "values": [
      {"sequence": "AGAACGAGGGCAATGAGTTGGTAGCACGGGTGGC", "PBM binding z-score": 1.98},
      {"sequence": "TCATATAGGAAAAAGGTGAAAGTCGGTGTGGTAA", "PBM binding z-score": 0.152},
      {"sequence": "GCCGCTAGGTCAGGTTGGTCAGCTAACGGGTACG", "PBM binding z-score": 0.312},
      {"sequence": "CAAACTAGGTCACAGAGCTCAAAGTCCGTGCGTA", "PBM binding z-score": 0.62},
      {"sequence": "TTTATTAGTTGAAGGGCAACCGACGAGTCCGTTT", "PBM binding z-score": 1.91},
      {"sequence": "CCTACTGGTCCATTCAGAGGTCATTGATCATATG", "PBM binding z-score": 4.16},
      {"sequence": "TCATATAGGTAAAGAGGTGAAAGTCCGTAAGTTA", "PBM binding z-score": 0.613},
      {"sequence": "ATCTCTAGGTAAAGTTCAGTGCAAGATCGATAGA", "PBM binding z-score": 2.47},
      {"sequence": "TTACCAAGGTGAAGGGCGTTGATCCCTCTGTAGA", "PBM binding z-score": -0.115},
      {"sequence": "CTCGAAAGGTCGGTTGAGGTGAGTATCCGGATAA", "PBM binding z-score": 0.136},
      {"sequence": "GGAACGAGGGCATTCGAGTAGATAGCATGGCGAT", "PBM binding z-score": 1.51},
      {"sequence": "ACTTACCGGTCAACGAGGTTATAGCACGCGTATA", "PBM binding z-score": 2.26},
      {"sequence": "ACTAGTTGGTCAGATGAGGTCACACACAATTCGG", "PBM binding z-score": 4.21},
      {"sequence": "AAAGACAGGTGAGTGAAGGTAACTCAGCTGGACG", "PBM binding z-score": -0.128},
      {"sequence": "AGTCAAAGTTCATCTAGGTGACGTAAGATATGCT", "PBM binding z-score": 4.86},
      {"sequence": "CCTGCTAGGTCATGGTCAGCTAATCTACAGTATG", "PBM binding z-score": 0.473},
      {"sequence": "ATATGTAGGTTATTGGGTCATTCAGTTTGCGCAT", "PBM binding z-score": 3.17},
      {"sequence": "TCTTGTAGATCAACAGGAGCTTAAGAAAGATCGA", "PBM binding z-score": -0.768}
    ]}
  ]
}
